Our source for the growth values is PubChem BioAssay (NCI).

Holding throughout (experiment): NCI-60 one-dose screen, 48 h (100 = growth as untreated, 0 = no growth, -100 = all killed)
What all share (conditions): 10 µM unless noted

In assay [1] the test system is SR leukemia.
For assay [2], the system named is RPMI-8226 leukemia.
Assay [3] concerns OVCAR-8 ovarian.
The test system of assay [4] is OVCAR-5 ovarian.
Assay [5] has as its system OVCAR-4 ovarian.
Assay [6] concerns SK-OV-3 ovarian.
Assay [7] concerns IGROV1 ovarian.
The subject of assay [8] is OVCAR-3 ovarian.
Assay [9] has as its system HS 578T breast.
Assay [10] concerns NCI/ADR-RES ovarian.
The subject of assay [11] is T-47D breast.
For assay [12], the system named is BT-549 breast.
The test system of assay [13] is MDA-MB-435 melanoma.
For assay [14], the system named is SW-620 colon.
The subject of assay [15] is MCF7 breast.
Assay [16] deals with HCT-116 colon.
For assay [17], the system named is HCC-2998 colon.
Assay [18] has as its system KM12 colon.

About 83,000 compounds went through this panel and 20% of them were active in at least one assay; those are over-represented in the sample as a whole.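 Plates (96-well) were seeded with cells, treated with compound at one concentration, and incubated for 48 hours before percent growth was determined.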 A number with no mark means an inactive call. Active and inactive are the calls of the source. The calls were made as follows: active = growth percent below 10; inactive = the rest.

Turning to `CNc1nc(C)c(-c2nc(Nc3cccc(S(N)(=O)=O)c3)ncc2F)s1`, the growth was -18.5% (active) in [1]; 2.6% (active) in [2]; 8.76% (active) in assay [3]; 3.14% (active) in assay [4]; 29.2% in assay [5]; 8.56% (active) in assay [6]. In addition, the growth in assay [7] is 4.94% (active); in [8], 10.2%; in [9], 3.64% (active); in assay [10], 5.57% (active); in assay [11], -2.75% (active); in assay [12], -17.1% (active). The growth in assay [13] was 17.6%; in assay [14], 8% (active); in assay [15], 1.33% (active); in [16], 5.28% (active); in [17], 2.96% (active); in [18] it was 5.25% (active).

Take `Cc1ccc2c(c1)C(=O)c1c-2c(OCCCN(C)C)nc2ccccc12`: the growth in [1] was -27.5% (active); in [2] it was -16.3% (active); in assay [3], 17.2%; in assay [4], 51.6%; in [5] it was 27.3%; in assay [6], 60.3%. In addition, the growth in assay [7] is 3.1% (active); in [8], 55%; in assay [9], 35.3%; in assay [10] it was 25.1%; in [11], 63.4%; in assay [12] it was 71.5%. For the same compound, the growth is -32.1% (active) in assay [13]; -57.3% (active) in [14]; -75.8% (active) in assay [15]; 21% in [16]; -15.2% (active) in [17]; -46.4% (active) in [18].

As to `CCCCCN(CCCCC)CCC[C@@H](C)[C@H]1CC[C@H]2[C@@H]3[C@H](OCCCN)C[C@@H]4C[C@H](OCCCN)CC[C@]4(C)[C@H]3C[C@H](OCCCN)[C@]12C`, the growth in assay [1] was 19.2%; in assay [2] it was -17.7% (active); in assay [3], 55.3%; in [4] it was 66.2%; in assay [5], 85.2%; in assay [6] it was 93.2%. The growth was 29.6% in assay [7]; 107% in assay [8]; 66.9% in assay [9]; 76% in assay [10]; 68.1% in [11]; 55% in assay [12]. Besides, the growth in [13] was -13.6% (active); in [14], 45.9%; in assay [15], 74.8%; in assay [16], 22.7%; in assay [17] it was 59.6%; in assay [18] it was 22.5%.

`COc1cccc(/C=C\C(=O)c2ccccc2)c1`: the growth in assay [1] was 47.5%; in assay [2] it was 6.17% (active); in assay [3], 81.4%; in assay [4], 94.7%; in assay [5], 47.4%; in assay [6], 107%. Moreover, the growth was 2.47% (active) in [7]; -4.31% (active) in assay [8]; 85.8% in assay [9]; 88% in assay [10]; 56.5% in [11]; 97.4% in assay [12]. In addition, the growth in assay [14] is 15%; in assay [15], 11.5%; in assay [16] it was 16.2%; in [17] it was 104%; in assay [18], 8.52% (active).

Turning to `COc1cccc(/C=C2/C(=O)N(Cc3ccco3)SC2=S)c1OC`, the growth was -0.493% (active) in [1]; 74.2% in assay [2]; 81.1% in assay [3]; 103% in assay [4]; 102% in [5]; 97.8% in assay [6]. Moreover, the growth in [7] is 104%; in [8], 110%; in [9], 109%; in assay [10] it was 103%; in assay [11], 81.2%; in assay [12], 89.7%. In addition, the growth in assay [13] was 84.6%; in assay [14], 98.4%; in [16] it was 86.4%; in assay [17], 108%; in assay [18] it was 92.2%.

For `O=C(Nc1ccc(Oc2ccc(F)cc2)c(Cl)c1)c1cccnc1`, the growth in assay [1] was 75.1%; in assay [2], 87.3%; in assay [3], 98.6%; in assay [4], 99.9%; in [5], 85.2%; in [6], 110%. In addition, the growth is 95.4% in [7]; 85.8% in assay [8]; 91.5% in [9]; 85.1% in [10]; 70.6% in assay [11]; 92.5% in assay [12]. Further, the growth in assay [13] is 41.5%; in assay [14], 92.7%; in assay [15], 76.7%; in [16] it was 88.2%; in [18], 76.4%.

Regarding `COc1ccc(C(=O)c2sc3nc(-c4ccccc4OC)ccc3c2N)cc1OC`, the growth is 21.6% in assay [1]; 19.7% in assay [2]; 43.2% in assay [3]; 89.8% in assay [4]; 61.5% in assay [5]; 107% in [6]. The growth is 57.5% in [7]; 68.9% in [8]; 55.6% in [9]; 33.1% in assay [10]; 26.4% in [11]; 20.9% in [12]. Moreover, the growth in assay [13] is 31.7%; in [14] it was 73.6%; in assay [15], 62.1%; in assay [16] it was 39.3%; in assay [18], 46.1%.

On to `COc1ccc(CCN2CC=Cn3c2nc2ccccc2c3=O)cc1`, for which the growth in [1] is 22.1%; in assay [2], 21.4%; in [3], 22.2%; in assay [4] it was 45%; in assay [5], 41.6%; in assay [6], 59.8%. In addition, the growth in assay [7] is 32.2%; in [8], -1.6% (active); in assay [9], 37.9%; in assay [10], 15%; in [11], 75%; in assay [12] it was 17.2%. For the same compound, the growth in assay [13] was -4.94% (active); in assay [14] it was 25.9%; in assay [16], 10.2%; in assay [17], 5.15% (active); in [18] it was 4.27% (active).

As to `O=[N+]([O-])c1cccc(-c2nc3sccn3c2-c2ccnc(NCCCNS(=O)(=O)c3ccc(F)cc3)n2)c1`, the growth was 9.01% (active) in assay [1]; -29.7% (active) in [2]; 3.44% (active) in [3]; 59.1% in assay [4]; -5.32% (active) in assay [5]; 37.1% in [6]. Moreover, the growth in assay [7] is 5.03% (active); in assay [8], 4.12% (active); in assay [9] it was 22.2%; in [10], -15.5% (active); in assay [11] it was -12.1% (active); in assay [12], -12.1% (active). The growth in assay [13] is 1.66% (active); in [14], 18.3%; in assay [16] it was 4.43% (active); in assay [17], 58.3%; in [18] it was 0.995% (active).
